Data from PubChem BioAssay (NCI).
About 79,000 compounds went through this panel and 15% of them were active in at least one assay; those are over-represented in the sample as a whole. The source made the active and inactive calls. Rule as the data show it: active = growth inhibition above about 70%; inactive = the rest.

What was measured:
[1] = NCI Yeast Anticancer Drug Screen. Data for the rad52 strain (AID 147);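 also: 0% = growth of vehicle-treated control cultures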; conditions: S. cerevisiae rad52 mutant growth inhibition, active compounds read high
In short: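 DNA repair-defective yeast; compound exposure; growth scored against vehicle controls.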

[2] = NCI Yeast Anticancer Drug Screen. Data for the wt1 strain (AID 149);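 also: 0% = growth of vehicle-treated wt1 cultures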; conditions: S. cerevisiae wt1 strain (SPY 50644) growth inhibition, active compounds read high
In short: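 Each compound is tested on wt1 yeast and the loss of growth versus vehicle gives the inhibition value.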

[3] = NCI Yeast Anticancer Drug Screen. Data for the rad50EPP+ strain (AID 151);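 also: 0% = growth of vehicle-treated control cultures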; conditions: S. cerevisiae rad50 mutant strain, active compounds read high
In short: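 rad50EPP+ yeast treated with test compounds. Readout: growth vs vehicle control.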

[4] = NCI Yeast Anticancer Drug Screen. Data for the mgt1 strain (AID 153); conditions: S. cerevisiae mgt1 mutant growth inhibition, active compounds read high
In short: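 Growth inhibition relative to vehicle controls was scored for the mgt1 yeast strain after compound exposure.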

[5] = NCI Yeast Anticancer Drug Screen. Data for the rad50 strain (AID 155);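 also: 0% = growth of vehicle-only cultures of the same strain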; conditions: S. cerevisiae rad50 strain growth inhibition, active compounds read high
In short: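 Vehicle-treated cultures provide the reference for the growth inhibition reported for compound-exposed, repair-deficient yeast.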

[6] = NCI Yeast Anticancer Drug Screen. Data for the mec2-1 strain (AID 157); conditions: S. cerevisiae mec2-1 strain, active compounds read high
In short: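 Growth inhibition is read against vehicle-treated controls after compound exposure of the mec2-1 yeast strain, which is defective in DNA damage repair or cell cycle control.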

[7] = NCI Yeast Anticancer Drug Screen. Data for the rad14 strain (AID 159);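 also: 0% = growth of vehicle-treated control cultures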; conditions: S. cerevisiae rad14 strain growth inhibition, active compounds read high
In short: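 Inhibition of growth is reported for a repair-deficient yeast mutant following compound treatment, calculated relative to cultures that received vehicle.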

[8] = NCI Yeast Anticancer Drug Screen. Data for the sgs1 mgt1 strain (AID 161);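 also: 0% = growth of cultures given vehicle only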; conditions: S. cerevisiae sgs1 mgt1 strain, active compounds read high
In short: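 Compounds are added to genetically altered yeast, and growth is compared with cultures given vehicle alone to give percent inhibition.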

[9] = NCI Yeast Anticancer Drug Screen. Data for the CLN2oe strain (AID 163);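 also: 0% = growth of vehicle-only control cultures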; conditions: S. cerevisiae CLN2oe strain, active compounds read high
In short: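 Compound-treated yeast; growth vs vehicle ctrl = % inhibition. Genetically altered strain (cell-cycle control).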

[10] = NCI Yeast Anticancer Drug Screen. Data for the cln2 rad14 strain (AID 165);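 also: 0% = growth equal to vehicle treated cultures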; conditions: S. cerevisiae cln2 rad14 strain, active compounds read high
In short: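 Growth inhibition, relative to vehicle-treated controls, is the read-out. The test organism is a yeast strain with defined genetic alterations, cln2 rad14.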

[11] = NCI Yeast Anticancer Drug Screen. Data for the bub3 strain (AID 167); conditions: S. cerevisiae bub3 mutant strain, active compounds read high
In short: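 Mutant yeast screening strain plus compound; vehicle-treated cultures serve as the 0% inhibition reference.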

[12] = NCI Yeast Anticancer Drug Screen. Data for the wt2 strain (AID 169); conditions: S. cerevisiae wt2 strain growth inhibition, active compounds read high
In short: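 Compound exposure of yeast; growth compared with vehicle controls; inhibition reported.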

[13] = NCI Yeast Anticancer Drug Screen. Data for the mlh1 strain (AID 171);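 also: 0% = growth of vehicle-treated control cultures of the same strain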; conditions: S. cerevisiae mlh1 strain growth inhibition, active compounds read high
In short: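 Compounds are applied to a genetically altered yeast strain, and its growth is compared with that of vehicle-treated cultures to give percent inhibition.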

[14] = NCI Yeast Anticancer Drug Screen. Data for the sgs1 strain (AID 173);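 also: 0% = growth of vehicle-only control cultures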; conditions: S. cerevisiae sgs1 mutant, active compounds read high
In short: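 Compounds applied to genetically altered yeast; growth compared with vehicle-treated cultures to give % inhibition.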

[15] = NCI Yeast Anticancer Drug Screen. Data for the mlh1 rad18 strain (AID 175); conditions: S. cerevisiae mlh1 rad18 strain growth inhibition, active compounds read high
In short: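 Cells of a genetically altered yeast strain, deficient in DNA damage repair, were treated with compound. Their growth was then compared with that of vehicle-treated cultures to give inhibition.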

[16] = at 5.0 µM (retest, dose inferred, filed as 0.5)
[17] = at 50.0 µM (retest, dose inferred, filed as 5.0)

Measured: growth inhibition

C[Si](C)(C)/C=C/CCNC(C#N)c1ccccc1 (stereo unspecified)
inactive: [1]; at 1.2 µM -10% | [1]; at 3.7 µM -9% | [1]; at 11.0 µM 48% | [1]; at 33.0 µM 32% | [2]; at 1.2 µM 3% | [2]; at 3.7 µM -2% | [2]; at 11.0 µM 41% | [2]; at 33.0 µM 35% | [3]; at 1.2 µM -28% | [3]; at 3.7 µM -44% | [3]; at 11.0 µM -17% | [3]; at 33.0 µM -30% | [4]; at 1.2 µM -14% | [4]; at 3.7 µM -25% | [4]; at 11.0 µM 38% | [4]; at 33.0 µM 22% | [5]; at 1.2 µM -14% | [5]; at 3.7 µM -28% | [5]; at 11.0 µM 47% | [5]; at 33.0 µM 10% | [6]; at 1.2 µM -21% | [6]; at 3.7 µM -23% | [6]; at 11.0 µM 43% | [6]; at 33.0 µM 23% | [7]; at 1.2 µM -6% | [7]; at 3.7 µM 3% | [7]; at 11.0 µM 37% | [7]; at 33.0 µM 52% | [8]; [16] -12% | [9]; at 1.2 µM 3% | [9]; at 3.7 µM 10% | [9]; at 11.0 µM 52% | [9]; at 33.0 µM 42% | [10]; [16] 32% | [11]; at 1.2 µM -8% | [11]; at 3.7 µM 7% | [11]; [16] 12% | [11]; at 11.0 µM 38% | [11]; at 33.0 µM 43% | [12]; at 1.2 µM -9% | [12]; at 3.7 µM -19% | [12]; at 11.0 µM 39% | [12]; at 33.0 µM 36% | [13]; at 1.2 µM -16% | [13]; at 3.7 µM -5% | [13]; at 11.0 µM 49% | [13]; at 33.0 µM 33% | [14]; at 1.2 µM -19% | [14]; at 3.7 µM -15% | [14]; at 11.0 µM 42% | [14]; at 33.0 µM 31%
active: [1]; at 100.0 µM 93% | [2]; at 100.0 µM 95% | [3]; at 100.0 µM 74% | [4]; at 100.0 µM 94% | [5]; [16] 98% | [5]; [17] 99% | [5]; at 50.0 µM 89.7% | [5]; at 100.0 µM 92% | [6]; [16] 98% | [6]; [17] 99% | [6]; at 50.0 µM 91.8% | [6]; at 100.0 µM 95% | [7]; at 100.0 µM 94% | [8]; [17] 97% | [8]; at 50.0 µM 92.7% | [9]; at 100.0 µM 93% | [10]; [17] 97% | [10]; at 50.0 µM 90.2% | [11]; [17] 95% | [11]; at 50.0 µM 90.1% | [11]; at 100.0 µM 93% | [12]; at 100.0 µM 95% | [13]; at 100.0 µM 95% | [14]; at 100.0 µM 94% | [15]; [16] 99% | [15]; [17] 99% | [15]; at 50.0 µM 90.3%

CCCCC(CC)C(=O)[O][Sn]([CH2]CCC)([CH2]CCC)[O]C(=O)C(CC)CCCC (stereo unspecified)
active: [1]; at 33.0 µM 92% | [1]; at 100.0 µM 98% | [2]; at 33.0 µM 93% | [2]; at 100.0 µM 98% | [4]; at 33.0 µM 95% | [4]; at 100.0 µM 98% | [5]; at 33.0 µM 92% | [5]; [17] 98% | [5]; at 50.0 µM 86.4% | [5]; at 100.0 µM 97% | [6]; [16] 72% | [6]; at 33.0 µM 94% | [6]; at 50.0 µM 87.7% | [6]; at 100.0 µM 98% | [7]; at 33.0 µM 90% | [7]; at 100.0 µM 97% | [8]; [17] 95% | [8]; at 50.0 µM 89.4% | [9]; at 33.0 µM 92% | [9]; at 100.0 µM 98% | [10]; [17] 97% | [10]; at 50.0 µM 86.2% | [11]; at 33.0 µM 95% | [11]; [17] 93% | [11]; at 50.0 µM 89.8% | [11]; at 100.0 µM 98% | [12]; at 33.0 µM 90% | [12]; at 100.0 µM 98% | [13]; at 33.0 µM 88% | [13]; at 100.0 µM 97% | [14]; at 33.0 µM 89% | [14]; at 100.0 µM 97% | [15]; [17] 98% | [15]; at 50.0 µM 88.8%
inactive: [1]; at 1.2 µM 6% | [1]; at 3.7 µM 11% | [1]; at 11.0 µM 47% | [2]; at 1.2 µM -14% | [2]; at 3.7 µM -7% | [2]; at 11.0 µM 46% | [3]; at 1.2 µM 18% | [3]; at 3.7 µM 6% | [3]; at 11.0 µM 8% | [3]; at 33.0 µM 12% | [3]; at 100.0 µM 29% | [4]; at 1.2 µM -11% | [4]; at 3.7 µM 9% | [4]; at 11.0 µM 60% | [5]; at 1.2 µM 14% | [5]; at 3.7 µM 11% | [5]; [16] 50% | [5]; at 11.0 µM 51% | [6]; at 1.2 µM -11% | [6]; at 3.7 µM 14% | [6]; at 11.0 µM 56% | [6]; [17] 69% | [7]; at 1.2 µM -8% | [7]; at 3.7 µM 3% | [7]; at 11.0 µM 47% | [8]; [16] 2% | [9]; at 1.2 µM -21% | [9]; at 3.7 µM 5% | [9]; at 11.0 µM 37% | [10]; [16] 59% | [11]; at 1.2 µM 6% | [11]; at 3.7 µM 18% | [11]; [16] 44% | [11]; at 11.0 µM 68% | [12]; at 1.2 µM -27% | [12]; at 3.7 µM -10% | [12]; at 11.0 µM 49% | [13]; at 1.2 µM -38% | [13]; at 3.7 µM -21% | [13]; at 11.0 µM 33% | [14]; at 1.2 µM 2% | [14]; at 3.7 µM -5% | [14]; at 11.0 µM 37% | [15]; [16] 58%
